These results are taken from PubChem BioAssay AID743482 (Broad Institute, 2014).

The source made the active and inactive calls.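 Rule for the calls: active = falling viability signal whose fitted half-maximal concentration is at most twice the highest tested dose; inconclusive = flat fit with a moderate drop, or a poor curve fit; inactive = the rest.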

The experiment can be described thus: cytotoxicity in HepG2 cells, dose response, cytotoxicity control, cell-based, CellTiter-Glo luminescence, dry powder (AID 743482). The conditions noted are these: HepG2 viability, ATP luminescence, 72 h; series mostly up to 26 µM.
On to `C[C@H](CO)N1C[C@H](C)[C@H](CN(C)C(=O)Nc2ccc(F)cc2)OCCCC[C@H](C)Oc2ccc(NC(=O)C3CCCC3)cc2C1=O`, for which the call was inactive.

In the case of `C[C@H](CO)N1C[C@H](C)[C@H](CN(C)C(=O)Nc2ccc(C(F)(F)F)cc2)OCCCC[C@H](C)Oc2ccc(NC(=O)NC3CCCCC3)cc2C1=O`, the result was inactive.

For the compound `C[C@H](CO)N1C[C@H](C)[C@H](CN(C)C(=O)Nc2ccccc2)OCCCC[C@H](C)Oc2ccc(NC(=O)NC3CCCCC3)cc2C1=O`, the result was inactive.

Take `C[C@H](CO)N1C[C@H](C)[C@H](CN(C)C(=O)Nc2cccc3ccccc23)OCCCC[C@H](C)Oc2ccc(NC(=O)NC3CCCCC3)cc2C1=O`: the result was inactive.

Consider `C[C@H](CO)N1C[C@H](C)[C@H](CN(C)C(=O)Nc2ccc(F)cc2)OCCCC[C@H](C)Oc2ccc(NC(=O)NC3CCCCC3)cc2C1=O`, for which the result was inactive.

For `Cc1ccc(NC(=O)N(C)C[C@@H]2OCCCC[C@H](C)Oc3ccc(NC(=O)C4CCCCC4)cc3C(=O)N([C@H](C)CO)C[C@@H]2C)cc1`, the outcome was inactive.

Turning to `C[C@H](CO)N1C[C@H](C)[C@@H](CN(C)C(=O)Nc2cccc3ccccc23)OCCCC[C@H](C)Oc2ccc(NC(=O)C3CCCCC3)cc2C1=O`, the compound was called inactive.

For `C[C@H](CO)N1C[C@H](C)[C@H](CN(C)C(=O)Nc2ccccc2)OCCCC[C@H](C)Oc2ccc(NC(=O)C3CCCCC3)cc2C1=O`, the call was inactive.

Regarding `C[C@@H]1CN([C@H](C)CO)C(=O)c2cc(NC(=O)C3CCCCC3)ccc2O[C@@H](C)CCCCO[C@H]1CN(C)C(=O)Nc1cccc2ccccc12`, the outcome was inactive.

As to `C[C@@H]1CN([C@H](C)CO)C(=O)c2cc(NC(=O)C3CCCCC3)ccc2O[C@@H](C)CCCCO[C@@H]1CN(C)C(=O)Nc1cccc2ccccc12`, the result was inactive.

For `C[C@H](CO)N1C[C@H](C)[C@H](CN(C)C(=O)Nc2ccc(C(F)(F)F)cc2)OCCCC[C@H](C)Oc2ccc(NC(=O)CCC(F)(F)F)cc2C1=O`, the compound was called inactive.

On to `CC(=O)Nc1ccc2c(c1)C(=O)N([C@H](C)CO)C[C@H](C)[C@H](CN(C)C(=O)Nc1ccc(F)cc1)OCCCC[C@H](C)O2`, for which the compound was classed as inactive.

On to `COc1ccc(S(=O)(=O)N(C)C[C@@H]2OCCCC[C@H](C)Oc3ccc(NS(=O)(=O)c4ccc(Cl)cc4)cc3C(=O)N([C@@H](C)CO)C[C@@H]2C)cc1`, for which the outcome was inactive.

Turning to `C[C@H](CO)N1C[C@H](C)[C@H](CN(C)C(=O)Nc2ccccc2F)OCCCC[C@H](C)Oc2ccc(NC(=O)C3CCCCC3)cc2C1=O`, the outcome was inactive.

For `C[C@H]1CCCCO[C@@H](CN(C)C(=O)Nc2ccc(F)cc2)[C@@H](C)CN([C@@H](C)CO)C(=O)c2cc(NC(=O)C3CCCCC3)ccc2O1`, the outcome was inactive.

As for `C[C@H](CO)N1C[C@H](C)[C@H](CN(C)C(=O)Nc2ccccc2)OCCCC[C@H](C)Oc2ccc(NC(=O)Nc3ccc4c(c3)OCO4)cc2C1=O`, the compound was called inactive.

As for `C[C@H](CO)N1C[C@H](C)[C@H](CN(C)C(=O)Nc2cccc(F)c2)OCCCC[C@H](C)Oc2ccc(NC(=O)C3CCCCC3)cc2C1=O`, the compound was called inactive.

As for `C[C@@H]1CCCCO[C@H](CN(C)C(=O)Nc2cccc3ccccc23)[C@H](C)CN([C@@H](C)CO)C(=O)c2cc(NC(=O)C3CCCCC3)ccc2O1`, the compound was classed as inactive.

For the compound `C[C@H](CO)N1C[C@H](C)[C@H](CN(C)C(=O)Nc2ccc(Cl)cc2)OCCCC[C@H](C)Oc2ccc(NC(=O)C3CCCCC3)cc2C1=O`, the call was inactive.

Take `C[C@H](CO)N1C[C@H](C)[C@H](CN(C)C(=O)Nc2ccc(F)cc2)OCCCC[C@H](C)Oc2ccc(NC(=O)C3CC3)cc2C1=O`: the result was inactive.

`C[C@@H]1CCCCO[C@@H](CN(C)C(=O)Nc2cccc3ccccc23)[C@H](C)CN([C@H](C)CO)C(=O)c2cc(NC(=O)C3CCCCC3)ccc2O1`: the result was inactive.

`C[C@H](CO)N1C[C@H](C)[C@H](CN(C)C(=O)Nc2ccc(F)cc2)OCCCC[C@H](C)Oc2ccc(NC(=O)Nc3ccc(F)cc3)cc2C1=O`: the result was inactive.

As for `C[C@@H]1CCCCO[C@H](CN(C)C(=O)Nc2cccc3ccccc23)[C@@H](C)CN([C@H](C)CO)C(=O)c2cc(NC(=O)C3CCCCC3)ccc2O1`, the outcome was inactive.

As to `C[C@H](CO)N1C[C@H](C)[C@H](CN(C)C(=O)Nc2cccc3ccccc23)OCCCC[C@H](C)Oc2ccc(NC(=O)CCC(F)(F)F)cc2C1=O`, the outcome was inactive.

Take `C[C@H](CO)N1C[C@H](C)[C@H](CN(C)C(=O)Nc2ccc(F)cc2)OCCCC[C@H](C)Oc2ccc(NC(=O)Nc3ccccc3)cc2C1=O`: the result was inactive.

For the compound `C[C@H]1CCCCO[C@@H](CN(C)C(=O)Nc2ccc(C(F)(F)F)cc2)[C@@H](C)CN([C@@H](C)CO)C(=O)c2cc(NC(=O)CCC(F)(F)F)ccc2O1`, the result was inactive.
